Consider 28 molecules from paper PMC4336329 (PLoS ONE, 2015).

Out of some 310,000 compounds screened, about 14,000 (4.5%) showed an effect of 50% or more. The effect is printed as a negative number. The full list was thinned out, with strong results kept by preference.
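Note: peak tail current of the secondary pulse compared with the same well before compound.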

The assay deals with human ether-à-go-go-related gene (hERG) potassium channel (human, UniProt Q12809). Kind of assay: primary screen, population patch clamp on CHO cells stably expressing hERG; higher = less effect of the substance.
Chain of human ether-à-go-go-related gene (hERG) potassium channel (Q12809 whole entry, looked up): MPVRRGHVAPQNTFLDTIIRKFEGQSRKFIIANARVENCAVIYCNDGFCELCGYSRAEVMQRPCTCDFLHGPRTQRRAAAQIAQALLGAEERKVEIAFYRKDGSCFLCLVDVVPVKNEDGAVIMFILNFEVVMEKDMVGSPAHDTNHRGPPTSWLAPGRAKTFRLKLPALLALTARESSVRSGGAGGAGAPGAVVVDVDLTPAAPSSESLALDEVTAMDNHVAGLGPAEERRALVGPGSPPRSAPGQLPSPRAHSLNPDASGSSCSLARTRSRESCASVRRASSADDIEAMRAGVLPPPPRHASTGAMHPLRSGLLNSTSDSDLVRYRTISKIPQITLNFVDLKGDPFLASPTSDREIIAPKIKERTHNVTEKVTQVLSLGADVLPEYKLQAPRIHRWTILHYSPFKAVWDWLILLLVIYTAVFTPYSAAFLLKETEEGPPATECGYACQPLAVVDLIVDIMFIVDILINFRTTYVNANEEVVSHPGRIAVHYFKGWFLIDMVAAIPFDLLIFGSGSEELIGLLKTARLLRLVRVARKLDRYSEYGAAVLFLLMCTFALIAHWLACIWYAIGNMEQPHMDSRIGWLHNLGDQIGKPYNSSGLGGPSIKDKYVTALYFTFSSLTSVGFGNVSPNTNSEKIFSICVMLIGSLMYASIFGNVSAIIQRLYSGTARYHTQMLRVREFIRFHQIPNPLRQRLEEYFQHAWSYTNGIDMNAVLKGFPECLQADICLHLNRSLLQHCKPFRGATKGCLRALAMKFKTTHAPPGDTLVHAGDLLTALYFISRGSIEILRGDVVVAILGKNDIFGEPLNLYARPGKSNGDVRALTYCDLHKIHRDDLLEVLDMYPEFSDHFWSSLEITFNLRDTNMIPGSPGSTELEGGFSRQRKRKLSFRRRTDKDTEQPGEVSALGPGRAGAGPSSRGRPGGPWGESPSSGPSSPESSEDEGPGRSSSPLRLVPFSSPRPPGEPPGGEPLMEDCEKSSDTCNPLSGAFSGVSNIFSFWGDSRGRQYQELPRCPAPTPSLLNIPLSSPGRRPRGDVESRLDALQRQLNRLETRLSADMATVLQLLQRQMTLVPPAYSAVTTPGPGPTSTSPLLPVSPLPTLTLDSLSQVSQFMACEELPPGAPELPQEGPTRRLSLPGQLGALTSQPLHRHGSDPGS
Take `Cl.O=C(COc1ccc(Cl)cc1)N1CCN(Cc2ccc3c(c2)OCO3)CC1`: the “hERG current change (%, negative = inhibition) at 10uM” value stood at -48.2%. To `COC(=O)Cc1ccc(O)c(N)c1` belongs 9.82%.

On to `OCCC1CN(Cc2ccccc2-c2ccco2)CCN1Cc1ccccc1` (stereo not shown), for which the “hERG current change (%, negative = inhibition) at 10uM” value was -35.7%. Consider `c1ccc(Cc2nnc3sc(-c4ccccn4)nn23)cc1`, for which the “hERG current change (%, negative = inhibition) at 10uM” value came out at -6.6%. As for `COc1ccccc1N1CCN(Cc2ccc3c(c2)OCO3)CC1`, the figure is -20.1%; as for `Nc1nnc(SCC(=O)Nc2ccccc2N2CCOCC2)s1`, 3.88%; as for `Cc1oc(CC(C)C)cc1C(=O)NCCCC(=O)O`, 13.6%. To `O=C(CSc1nnc(-c2cccs2)n1-c1ccccc1)Nc1ccccc1` belongs -44.3%; to `C(=C\c1ccco1)/c1nc2ccccc2[nH]1`, 8.91%; to `S=C(NCc1ccccc1)Nc1ccc(Cl)cc1`, -25.1%.

As to `Clc1ccc(CNc2ncccn2)cc1`, the “hERG current change (%, negative = inhibition) at 10uM” value is given as 13.5%.

As for `CCC1CCc2sc(C(=O)NCC(c3ccc(OC)cc3)N3CCOCC3)cc2C1` (stereo not shown), the “hERG current change (%, negative = inhibition) at 10uM” value is reported as -5.82%.

Consider `CC(C)(C)NC(=O)COC(=O)CCC(=O)c1ccc(F)cc1`, for which the “hERG current change (%, negative = inhibition) at 10uM” value turned out to be 12%.

With `CCN1C(=NCCCCO)N[C@@H](c2cccc(F)c2)C(C(=O)OC)=C1C`, the “hERG current change (%, negative = inhibition) at 10uM” value came to 6.82%. As for `Cc1nc(SCC(=O)N2CCCCCC2)[nH]c(=O)c1C`, the figure is 19.5%; as for `CC(OC(=O)c1ccc(Cl)c([N+](=O)[O-])c1)C(=O)N1CCN(Cc2ccccc2)CC1` (stereo not shown), -71.1%; as for `N/C(Cc1ccc([N+](=O)[O-])cc1)=N\OC(=O)c1ccccc1Br`, -57.7%. As for `CC1CCN(C(=O)COC(=O)c2cc3ccccc3cc2O)CC1`, the figure is 3.92%; as for `CCc1cccc(CC)c1NC(=O)C1CN(S(=O)(=O)c2ccccc2)CCN1S(=O)(=O)c1ccccc1` (stereo not shown), 9.16%. As for `Cc1onc(-c2ccccc2)c1C(=O)N1CCN(c2ccc([N+](=O)[O-])cc2)CC1`, the figure is -36.4%; as for `O=C(CSc1nnc(-c2ccccc2)n1-c1ccccc1)c1ccc[nH]1`, 16.4%. As for `C[C@H](NC(=O)c1[nH]cnc1C(=O)Nc1ccc(CNC(=O)OC(C)(C)C)cc1)C(=O)OC(C)(C)C`, the “hERG current change (%, negative = inhibition) at 10uM” value amounted to 17.2%. To `C#CCOCCOCCOCCNc1nc(N2CCN(C(=O)C(Cc3ccc(O)cc3)n3cc(C(N)C(C)CC)nn3)CC2)nc(N2CCN(C(=O)C(Cc3ccc(O)cc3)n3cc(C(N)C(C)CC)nn3)CC2)n1.Cl` (stereo not shown) belongs -13.3%; to `O=C(Nc1ccnn1C1CCN(Cc2cccc(OCCO)c2)CC1)C1CCOC1` (stereo not shown), -2.98%. As for `C/C(=N\NC(=O)COc1ccccc1[N+](=O)[O-])c1cccs1`, the figure is 10.3%; as for `O=C(CN1CCN(S(=O)(=O)c2ccc(Br)cc2)CC1)Nc1ccccc1F`, -62.5%; as for `CCN(CC(=O)NCc1ccc(F)cc1)Cc1nc2ccccc2c(=O)[nH]1`, -56.5%. To `Cc1cc(C)n(-c2ncc(-c3ccccc3)nn2)n1` belongs -36.4%.
